In all, about 39,000 compounds went through this assay and about 3,300 (8.5%) were called active. This is one part of a sample in which actives are shown more often than they occur.

The experiment concerns HepG2. In words: cytotoxicity call (relative viability < 0.9). The conditions noted are these: 10 µM.
`C[C@@H]1CN([C@@H](C)CO)C(=O)c2cc(NC(=O)CCCN(C)C)ccc2O[C@@H]1CN(C)S(=O)(=O)c1ccc(F)cc1`: the cytotoxicity call is “inactive”.

As for `C[C@H]1CN([C@@H](C)CO)C(=O)c2cc(NS(=O)(=O)c3ccccc3)ccc2O[C@@H]1CN(C)Cc1ccc(Oc2ccccc2)cc1`, the cytotoxicity call is “inactive”.

Take `COc1ccccc1CNC(=O)C[C@@H]1C[C@H]2c3cc(NC(=O)c4ccc5c(c4)OCO5)ccc3O[C@H]2[C@H](CO)O1`: the cytotoxicity call is “inactive”.

`Nc1nc(=S)c2ncn([C@@H]3O[C@H](CO)[C@@H](O)[C@H]3O)c2[nH]1`: the cytotoxicity call was “active”.

For the molecule `NC(=O)CCN1C(=O)c2ccccc2C1=O`, the cytotoxicity call is “inactive”.

In the case of `C[C@@H]1CN([C@@H](C)CO)S(=O)(=O)c2ccc(C#CC(C)(C)O)cc2O[C@H]1CN(C)Cc1ccncc1`, the cytotoxicity call is “inactive”.

As to `COc1ccncc1-c1ccccc1CN(C(=O)c1ccc(-c2ccc(C#N)cc2)o1)c1ccc(N2CCNCC2)cc1`, the cytotoxicity call is “active”.

For `Cc1noc(C)c1NC(=O)Nc1ccc2c(c1)C(=O)N([C@H](C)CO)C[C@@H](C)[C@@H](CN(C)CC1CCCCC1)OCCCC[C@H](C)O2`, the cytotoxicity call is “inactive”.

Consider `O=C(O)c1ccccc1Nc1cccc(C(F)(F)F)c1`, for which the cytotoxicity call was “inactive”.

Take `Cc1ccc(S(=O)(=O)Nc2ccc3c(c2)C(=O)N([C@@H](C)CO)C[C@H](C)[C@H](CN(C)CC2CCCCC2)OCCCC[C@@H](C)O3)cc1`: the cytotoxicity call is “inactive”.

Regarding `COc1nc(=NC(=O)NS(=O)(=O)Nc2cccc3cccnc23)nc(OC)[nH]1`, the cytotoxicity call was “active”.

Consider `CN1C(=O)Cc2cc(NS(C)(=O)=O)ccc21`, for which the cytotoxicity call is “inactive”.

`C[C@@H]1CCCCO[C@@H](CN(C)Cc2ccc(C(=O)Nc3ccccc3N)cc2)[C@@H](C)CN([C@H](C)CO)C(=O)c2cc(NC(=O)Cc3ccccc3)ccc2O1`: the cytotoxicity call is “inactive”.

Take `C[C@H]1CN([C@@H](C)CO)C(=O)Cc2cc(NC(=O)Nc3ccc(C(F)(F)F)cc3)ccc2O[C@H]1CN(C)Cc1ccc(C(=O)O)cc1`: the cytotoxicity call was “inactive”.

With `C[C@@H]1CN([C@@H](C)CO)C(=O)c2cc(NC(=O)Nc3ccc4c(c3)OCO4)ccc2O[C@@H](C)CCCCO[C@@H]1CN(C)S(=O)(=O)c1ccccc1`, the cytotoxicity call is “inactive”.

Regarding `CNC[C@@H]1Oc2ccc(NC(=O)CCN3CCOCC3)cc2CC(=O)N([C@@H](C)CO)C[C@H]1C`, the cytotoxicity call was “inactive”.

With `S=C1NCN(C2CCCC2)CN1`, the cytotoxicity call is “inactive”.

Consider `C[C@@H]1CCCCO[C@@H](CN(C)Cc2ccc(C(F)(F)F)cc2)[C@H](C)CN([C@H](C)CO)C(=O)c2cc(NS(=O)(=O)c3cn(C)cn3)ccc2O1`, for which the cytotoxicity call is “inactive”.

For the molecule `COCC#Cc1cnc2c(c1)C(=O)N([C@H](C)CO)C[C@@H](C)[C@H](CN(C)S(=O)(=O)c1cn(C)cn1)O2`, the cytotoxicity call is “inactive”.

For the molecule `COc1ccc(NC(=O)Nc2ccc3c(c2)C(=O)N([C@@H](C)CO)C[C@@H](C)[C@H](CN(C)Cc2ccc(-c4ccccc4)cc2)O3)cc1`, the cytotoxicity call is “active”.

Turning to `C[C@@H]1CCCCO[C@H](CN(C)CC2CC2)[C@@H](C)CN([C@H](C)CO)C(=O)c2cc(NC(=O)Nc3cccc4ccccc34)ccc2O1`, the cytotoxicity call was “inactive”.

With `COc1ccc(CN(C)C[C@H]2OCCCC[C@@H](C)Oc3ccc(NC(=O)NC4CCCCC4)cc3C(=O)N([C@H](C)CO)C[C@@H]2C)cc1`, the cytotoxicity call was “inactive”.

With `C[C@H](CO)N1C[C@H](C)[C@H](CN(C)Cc2ccc3c(c2)OCCN3C)OCc2cnnn2CCCC1=O`, the cytotoxicity call is “inactive”.

`C[C@H]1CN([C@@H](C)CO)C(=O)c2cccc(NC(=O)c3nc4ccccc4s3)c2O[C@@H]1CN(C)Cc1ccc(Oc2ccccc2)cc1`: the cytotoxicity call is “inactive”.

In the case of `Fc1ccccc1-c1nc2ccn(Cc3ccc(-c4ccc(C(F)(F)F)cc4C(F)(F)F)nn3)cc-2n1`, the cytotoxicity call is “active”.

Take `C[C@@H]1CCCCO[C@H](CN(C)C(=O)CCC(F)(F)F)[C@@H](C)CN([C@@H](C)CO)C(=O)c2cc(NC(=O)Cc3ccccc3)ccc2O1`: the cytotoxicity call was “inactive”.

For `CC(C)CC#Cc1ccc2c(c1)O[C@@H](CN(C)C(=O)Cc1ccncc1)[C@@H](C)CN([C@H](C)CO)S2(=O)=O`, the cytotoxicity call is “inactive”.

For the molecule `C[C@@H]1CCCCO[C@H](CN(C)Cc2ccccc2)[C@H](C)CN([C@H](C)CO)C(=O)c2cc(NC(=O)NC3CCCCC3)ccc2O1`, the cytotoxicity call was “inactive”.

In the case of `CCCN(C)C[C@@H]1OCCCC[C@H](C)Oc2ccc(NC(=O)Nc3ccc4c(c3)OCO4)cc2C(=O)N([C@H](C)CO)C[C@@H]1C`, the cytotoxicity call was “inactive”.

`C[C@H]1CN([C@@H](C)CO)C(=O)c2cc(C#CC3CCCCC3)cnc2O[C@H]1CN(C)C(=O)Cc1ccccn1`: the cytotoxicity call is “inactive”.

As to `C[C@H](CO)N1C[C@H](C)[C@H](CN(C)Cc2ccc(Cl)c(Cl)c2)Oc2ccc(NS(=O)(=O)c3ccc(F)cc3)cc2C1=O`, the cytotoxicity call is “inactive”.

For `CC1CCC2C(C)C(O)OC3OC4(C)CCC1C32OO4` (configuration not stated), the cytotoxicity call is “active”.

Turning to `COc1ccc(CCNC(=O)[C@@]2(Sc3ccc(C)cc3)CC(=O)N(Cc3ccccc3C(F)(F)F)[C@@H]2c2ccc(CO)cc2I)cc1`, the cytotoxicity call was “inactive”.

Regarding `COc1ccccc1C(=O)Nc1ccc2c(c1)C(=O)N(C)[C@@H]1CC[C@H](CC(=O)NCc3ccc(Cl)c(Cl)c3)O[C@H]1CO2`, the cytotoxicity call was “inactive”.

For `C[C@@H]1CN([C@@H](C)CO)S(=O)(=O)c2ccc(C#Cc3ccncc3)cc2O[C@@H]1CN(C)C(=O)C1CCCCC1`, the cytotoxicity call was “active”.

As for `C[C@H](CO)N1C[C@H](C)[C@H](CN(C)Cc2ccc(C(=O)Nc3ccccc3N)cc2)Oc2c(NC(=O)C3CCCCC3)cccc2C1=O`, the cytotoxicity call is “inactive”.

Consider `C[C@H]1CCCCO[C@H](CN(C)Cc2ccccc2)[C@@H](C)CN([C@@H](C)CO)C(=O)c2cc(NS(=O)(=O)c3cccs3)ccc2O1`, for which the cytotoxicity call was “inactive”.

Take `C[C@H](CO)N1C[C@H](C)[C@H](CN(C)S(C)(=O)=O)Oc2ccc(NC(=O)CCC(F)(F)F)cc2CC1=O`: the cytotoxicity call was “inactive”.

Turning to `C[n+]1ccc(/C2=C3\C=CC(=N3)/C(c3cc[n+](C)cc3)=c3/cc/c4[n]3[Fe][n]3c2ccc3/C(c2cc[n+](C)cc2)=C2/C=CC(=N2)\C=4c2cc[n+](C)cc2)cc1`, the cytotoxicity call is “active”.

Turning to `COCCCCC(=NOCCN)c1ccc(C(F)(F)F)cc1.O=C(O)C=CC(=O)O`, the cytotoxicity call was “active”.

Regarding `CCC(=O)N(C)C[C@H]1Oc2ncc(C#C[C@H](C)O)cc2C(=O)N([C@H](C)CO)C[C@@H]1C`, the cytotoxicity call was “inactive”.

As to `O=C(CCCCCCC(=O)Nc1ccc([C@H]2C[C@@H](CSc3nc(-c4ccccc4)c(-c4ccccc4)o3)O[C@H](c3ccccc3)O2)cc1)NO`, the cytotoxicity call is “inactive”.

As for `Cc1ccc(S(=O)(=O)N(C)C[C@@H]2Oc3ccc(NS(=O)(=O)c4ccccc4)cc3C(=O)N([C@H](C)CO)C[C@@H]2C)cc1`, the cytotoxicity call is “inactive”.

For `C[C@H]1CCc2[nH]c3ccccc3c2C1`, the cytotoxicity call was “active”.

On to `COc1ccc(S(=O)(=O)Nc2cccc3c2O[C@H](CN(C)S(C)(=O)=O)[C@H](C)CN([C@H](C)CO)C3=O)cc1`, for which the cytotoxicity call is “inactive”.

Turning to `CC(C)c1ccc2c(ccc[n+]2C)c1`, the cytotoxicity call is “inactive”.

Take `Cc1noc(C)c1NC(=O)Nc1ccc2c(c1)C(=O)N([C@@H](C)CO)C[C@@H](C)[C@H](CN(C)S(C)(=O)=O)O2`: the cytotoxicity call is “inactive”.

With `Cc1cc(C(=O)Nc2cccc3c2O[C@H](CN(C)S(=O)(=O)c2c(C)noc2C)[C@H](C)CN([C@H](C)CO)C3=O)n(C)n1`, the cytotoxicity call is “inactive”.

For the molecule `COc1ccc(S(=O)(=O)N(C)C[C@@H]2Oc3c(NC(=O)c4ccncc4)cccc3C(=O)N([C@H](C)CO)C[C@H]2C)cc1`, the cytotoxicity call was “inactive”.

In the case of `C[C@@H]1CCCCO[C@@H](CN(C)C(=O)c2ccncc2)[C@H](C)CN([C@H](C)CO)C(=O)c2cc(NS(C)(=O)=O)ccc2O1`, the cytotoxicity call is “inactive”.

For `C=CC(=O)N1CC[C@@H](Oc2nc(Nc3ccc(N4CCC(N5CCN(C)CC5)CC4)cc3)c(C(N)=O)nc2CC)C1`, the cytotoxicity call was “active”.

Regarding `C[C@@H]1CN([C@H](C)CO)C(=O)c2cccc(NC(=O)c3cnccn3)c2O[C@@H]1CN(C)S(=O)(=O)c1ccc(Cl)cc1`, the cytotoxicity call is “inactive”.

As for `C#CCSC1=N[C@@]2(COCc3ccc(OC)cc3)Oc3ccccc3[C@H]([C@H]2CO[Si](C)(C)C(C)(C)C)N1C(=O)c1ccccc1`, the cytotoxicity call was “inactive”.

As for `C[C@@H]1CN([C@@H](C)CO)C(=O)c2cc(NC(=O)Cn3cnnn3)ccc2O[C@H]1CN(C)S(=O)(=O)c1cn(C)cn1`, the cytotoxicity call was “inactive”.

As to `COc1ccc(NC(=O)Nc2ccc3c(c2)C(=O)N([C@H](C)CO)C[C@@H](C)[C@H](CN(C)C(=O)Nc2ccc4c(c2)OCO4)OCCCC[C@@H](C)O3)cc1`, the cytotoxicity call is “inactive”.

With `CC1CCC2(OC1)OC1CC3C4CCC5CC(O)CCC5(C)C4CCC3(C)C1C2C` (configuration not stated), the cytotoxicity call was “inactive”.

On to `C[C@H]1CN([C@@H](C)CO)C(=O)c2cccc(NC(=O)C3CC3)c2O[C@H]1CN(C)S(=O)(=O)c1ccc(F)cc1`, for which the cytotoxicity call was “inactive”.

The values are drawn from the antibiotic and cytotoxicity screens of Wong et al. (2023).
